# From PubChem BioAssay
# The sample as a whole holds a higher share of hits than the screen did.
# GBA enhancer: increases beta-glucosidase activity in Gaucher fibroblasts; P04062; actives 0.44% (n = 30,000); L444P Gaucher fibroblasts, 4-MU-glucoside fluorescence, 3 days; activation, % at 10 µM; in the data active = activation above about 65%
# Target sequence (P04062 whole entry L483P): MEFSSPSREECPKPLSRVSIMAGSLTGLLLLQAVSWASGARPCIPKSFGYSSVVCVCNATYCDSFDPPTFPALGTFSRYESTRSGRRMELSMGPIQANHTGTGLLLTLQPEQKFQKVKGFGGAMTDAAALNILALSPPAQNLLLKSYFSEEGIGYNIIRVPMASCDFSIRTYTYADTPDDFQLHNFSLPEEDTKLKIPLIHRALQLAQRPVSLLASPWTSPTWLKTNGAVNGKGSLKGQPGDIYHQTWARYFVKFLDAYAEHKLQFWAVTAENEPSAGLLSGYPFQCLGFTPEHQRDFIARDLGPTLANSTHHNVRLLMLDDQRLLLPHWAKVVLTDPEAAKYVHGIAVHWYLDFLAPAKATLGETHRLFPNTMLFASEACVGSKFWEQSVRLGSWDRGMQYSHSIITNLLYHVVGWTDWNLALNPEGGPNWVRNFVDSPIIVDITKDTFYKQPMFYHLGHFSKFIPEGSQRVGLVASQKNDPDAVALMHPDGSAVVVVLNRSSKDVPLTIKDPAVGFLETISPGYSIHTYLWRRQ
# Numbers stand for hits; i = inactive.
SMILES,GBA enhancer
COCCN(CCOC)S(=O)(=O)c1ccc(C(=O)Nc2nnc(C)o2)cc1,i
Cc1cc(C)nc(-n2nc(C)cc2NC(=O)c2cc3ccccc3oc2=O)n1,114
Cc1ccc(S(=O)(=O)NCC(=O)N(CC(=O)NCc2ccccc2)CC2CCCO2)cc1 (stereo unspecified),i
COc1ccc2[nH]cc(C(=O)CN3CCN(C/C=C/c4ccccc4)CC3)c2c1,i
Cn1c(=O)[nH]c(=O)c2c1nc(N1CCOCC1)n2CCSc1ncccn1,i
COC(=O)Cn1nc(-c2ccccc2)c2ccccc21,i
CCCCNC(=O)C1CCCN1C(=O)Nc1cccc(OC)c1 (stereo unspecified),73
O=C(NC1CCC(NC(=O)C2CCCO2)CC1)C1CCCO1 (stereo unspecified),i
CCn1c(=O)cc(OCC(=O)Nc2ccc(Cl)cn2)c2ccccc21,i
C1CCN(c2nc(N3CCCCC3)nc(N3CCNCC3)n2)CC1,i
COCCn1c(=N)c(C(=O)NCCc2ccc(OC)cc2)cc2c(=O)n3cccc(C)c3nc21,i
CCOc1cc2[nH]c(=O)n(CCCCCC(=O)NCc3ccc4c(c3)OCO4)c(=O)c2cc1OCC,i
O=c1cc(O)c2c(=O)n3c4c(cccc4c2o1)CCC3,i
Cc1ccc(C)c(OCC(=O)Nc2nonc2NC(=O)COc2cc(C)ccc2C)c1,i
COc1ccc(S(=O)(=O)NCC(=O)N(CC(=O)NCC2CCCO2)c2ccccc2C)cc1 (stereo unspecified),72
COc1ccc(-c2nnc3ccc(SCC(=O)N4CCN(c5ccccc5)CC4)nn23)cc1OC,i
CN1C(=C2C(=O)OC(C)(C)OC2=O)Sc2ccccc21,i
O=C(c1ccc(COc2c(F)c(F)cc(F)c2F)o1)N1CCN(c2ccc(Cl)cc2)CC1,i
O=C1CSc2ccccc2N1Cc1ccc(F)cc1,i
COc1ccc(OC)c(NC(=O)C(CC(=O)O)NCc2ccco2)c1 (stereo unspecified),i
CCCCN1C(=O)C2C(C(=O)Nc3cccc(OC)c3)C3C=CC2(O3)C1C(=O)NC1CCCCC1C (stereo unspecified),i
Cc1ccc(S(=O)(=O)N(C)CCCC(=O)Nc2ccccn2)cc1,i
CCOc1ccccc1NC(=O)c1ccc(F)c(S(=O)(=O)N2CCC3(CC2)OCCO3)c1,i
CCOC(=O)N1CCN(C(=O)c2ccc3c(=O)n(Cc4ccccc4)c(=S)[nH]c3c2)CC1,69.2
COc1ccc(OC)c(C(=O)c2oc3ccccc3c2NC(C)=O)c1,i
SMILES,GBA enhancer
CCCOc1ccc(N2C(=O)CC(N3CCCC(C(=O)N4CCCC4)C3)C2=O)cc1 (stereo unspecified),i
COC(=O)CN1C(=O)C2(OCCCO2)c2cc(Br)ccc21,139.3
Cc1oc(-c2nc3ccccc3n2C)cc1C(=O)c1ccccc1,i
Cc1ccc(C)c(N(C)S(=O)(=O)c2cccc3nsnc23)c1,77
O=C(Nc1cccnc1)C1CCCN(S(=O)(=O)c2cccc3nsnc23)C1 (stereo unspecified),i
COc1ccc(CC(NC(C)=O)C(=O)N2CCN(C(=O)Nc3ccc(Cl)cc3)CC2)cc1OC (stereo unspecified),i
Cc1ccc(N2C(=O)Nc3ccc(Br)cc3C2(O)C(=O)NCCCN(C)C)cc1C (stereo unspecified),119
Cc1ccc(NC(=O)CN(C)S(=O)(=O)c2cccc3nsnc23)cc1Cl,i
Cc1cc2ccccc2c(=O)n1CC(=O)NC1CCCCCC1,i
O=C(OCC1CC(c2ccccn2)=NO1)c1ccc(Br)cc1 (stereo unspecified),i
Cc1cccc2sc(NC(=O)CN(C)S(=O)(=O)c3cccs3)nc12,76
CCOC(=O)COc1ccc(-c2nnc(-c3ccccc3)o2)cc1,78.1
COC(=O)CCN(c1ccccc1)S(=O)(=O)c1ccc(OC)cc1,i
O=C1CC(c2ccco2)Cc2nc(Nc3nc(-c4ccccc4)c4ccccc4n3)ncc21 (stereo unspecified),i
COCCCn1c(SCC(=O)N2CCCCC2C)nnc1-c1ccco1 (stereo unspecified),i
CCCC(=O)n1nc(-c2ccc(OC)cc2)nc1N,i
COCc1nnc(NC(=O)c2ccc(S(=O)(=O)N(C)C3CCCCC3)cc2)o1,79
O=C1c2ccccc2C(=O)N1CCCc1nc(-c2ccccn2)no1,i
CCOC(=O)c1[nH]c2ccc(OC)cc2c1N=CN(C)C,i
O=C(CCS(=O)(=O)c1cccc2nonc12)NCCc1ccccc1,i
CCOC(=O)N1CCN(C(=O)c2ccc(Cn3c(=S)[nH]c4cc5c(cc4c3=O)OCO5)cc2)CC1,i
COc1cccc(N2CCN(C(=O)CCn3c(=S)[nH]c4cc5c(cc4c3=O)OCO5)CC2)c1,i
CCN(CC)CCCNC(CC(=O)O)C(=O)O (stereo unspecified),i
O=C1CCCN1c1cc(Cl)ccc1Cl,i
O=C(CCCn1nnc(-c2cccnc2)n1)c1ccc(F)cc1,i
O=C1c2oc3ccc(Cl)cc3c(=O)c2C(c2ccccn2)N1CCCN1CCOCC1 (stereo unspecified),i
COc1cccc(NC(=O)C2C3C=CC4(O3)C2C(=O)N(C(C)C)C4C(=O)NC2CCCCC2C)c1 (stereo unspecified),68.2
O=C(CSc1nnc2c(n1)[nH]c1ccc(F)cc12)OCc1ccccc1,76
COc1ccc(-c2csc(NCc3ccco3)n2)cc1,i
